The supplement of paper PMC8387472

Experiments:
Assay in all cases: fraction of 1-bp insertions among edited reads; higher = more 1-bp insertion outcomes
Settings in all cases: mESC; 2uM; 72 h treatment, harvest day 5
[1] = compound: CCn1c(=O)c(-c2ccc(Cl)cc2Cl)cc2cnc(Nc3ccc(N4CCNCC4)c(F)c3)nc21
[2] = compound: CNc1ccc([N+](=O)[O-])c(Nc2ccc3[nH]ncc3c2)n1
Rifapentine = compound: CO[C@H]1/C=C/O[C@@]2(C)Oc3c(C)c(O)c4c(O)c(c(/C=N/N5CCN(C6CCCC6)CC5)c(O)c4c3C2=O)NC(=O)/C(C)=C\C=C\[C@H](C)[C@H](O)[C@@H](C)[C@@H](O)[C@@H](C)[C@H](OC(C)=O)[C@@H]1C [Rifapentine]
[3] = compound: COc1ccccc1-c1cc(Nc2cccc(CS(N)(=O)=O)c2)ncn1
[4] = compound: C[C@@H]1CN(CC(=O)Nc2ccc3c(c2)Cc2cccc(-c4cc(=O)cc(N5CCOCC5)o4)c2S3)C[C@H](C)O1
[5] = compound: Cc1cc(C)nc(SCC(=O)Nc2ncc(Cc3cccc4ccccc34)s2)n1
[6] = compound: Cc1ccc(C(=O)NCCCCCC(=O)Nc2ccccc2N)cc1
[7] = compound: Cc1cccc(CC(=O)N2CCc3c2ccc(-c2cn(C)c4ncnc(N)c24)c3F)n1
[8] = compound: NC(=O)c1ccc2nc(-c3ccc(Oc4ccc(Cl)cc4)cc3)[nH]c2c1 [Chk 2 inhibitor II (BML-277)]
Tucidinostat (Chidamide) = compound: Nc1cc(F)ccc1NC(=O)c1ccc(CNC(=O)/C=C/c2cccnc2)cc1 [Tucidinostat (Chidamide)]

Row | Target | fraction of 1-bp insertions among edited reads [1] | fraction of 1-bp insertions among edited reads [2] | fraction of 1-bp insertions among edited reads (Rifapentine) | fraction of 1-bp insertions among edited reads [3] | fraction of 1-bp insertions among edited reads [4] | fraction of 1-bp insertions among edited reads [5] | fraction of 1-bp insertions among edited reads [6] | fraction of 1-bp insertions among edited reads [7] | fraction of 1-bp insertions among edited reads [8] | fraction of 1-bp insertions among edited reads (Tucidinostat (Chidamide))
1 | 17.0 (DMSO control at this site: 1-bp insertion 0.112, MH deletion 0.348, edited 0.058) CCATAGCGCGATAAATATGACGGCTCATCCTGTATGACGGCTCATCCTGTATCAACTGTCC | 0.166 | 0.165 | 0.136 | 0.158 | 0.354 | 0.14 | 0.15 | 0.124 | 0.14 | 0.168
2 | 20.0 (DMSO control at this site: 1-bp insertion 0.349, MH deletion 0.138, edited 0.084) TACAGGTGTAGACTGGTTACGTGGCTGCGGAATTGACTGGTTACGTGGCTGCGGAATTTTG | 0.317 | 0.438 | 0.293 | 0.345 | 0.47 | 0.3 | 0.315 | 0.355 | 0.233 | 0.348
3 | 41.0 (DMSO control at this site: 1-bp insertion 0.022, MH deletion 0.754, edited 0.115) AAAGAGACAGCAGGTATGAATCCATCTTCCTGACCCTTGGGACCAGCCGGGGCAGTGAAGC | 0.0239 | 0.0181 | 0.018 | 0.0187 | 0.0495 | 0.0288 | 0.0318 | 0.0382 | 0.0265 | 0.0195
4 | 31.0 (DMSO control at this site: 1-bp insertion 0.315, MH deletion 0.329, edited 0.026) ACCTCCACAGGCTGGGTGGCCCGGAGGCTGGGCGGCCCGGAGGCTGGGCTGGGCGAGTATC | 0.115 | 0.185 | 0.232 | 0.192 |  | 0.196 | 0.214 |  |  | 0.0994
5 | 43.0 (DMSO control at this site: 1-bp insertion 0.134, MH deletion 0.714, edited 0.104) AGTTTAACTTACTCCGGCCAAAAAAGAACTGCACCTCTGGAGCGGGTTAGTGGTGGTGGTA | 0.0588 | 0.0932 | 0.0993 | 0.101 | 0.118 | 0.0918 | 0.0831 | 0.0629 | 0.1 | 0.0828
6 | 27.0 CCAGAATTAGAACATATCATCTGGACCCTTTTCCATCTGGACCCTTTTCCAGCACACCCTG |  | 0.13 | 0.109 | 0.108 |  | 0.124 | 0.149 |  |  | 0.137
7 | 47.0 (DMSO control at this site: 1-bp insertion 0.095, MH deletion 0.585, edited 0.118) GAGTGGTCCCGAGCCAGGAACTGTGTGTGTTGCAGGGGGGCAGTAACTCCCCAACTCCCTC | 0.0775 | 0.106 | 0.102 | 0.0993 | 0.269 | 0.0938 | 0.12 | 0.0914 | 0.0791 | 0.14
8 | 22.0 (DMSO control at this site: 1-bp insertion 0.573, MH deletion 0.229, edited 0.045) CTGATGGTTGAAGGATTTAGCCGGGGTCCTAGACGCCGGGGTCCTAGACGAAAGGGCCACG | 0.614 | 0.667 | 0.644 | 0.619 | 0.778 | 0.573 | 0.653 | 0.725 | 0.508 | 0.53
9 | 5.0 (DMSO control at this site: 1-bp insertion 0.214, MH deletion 0.567, edited 0.105) CGCTGACCCGAGACCTACGCGAACCGAAATCGGCGACCGGTGCGCAAGCAGGGCTGGCGTC | 0.179 | 0.261 | 0.208 | 0.267 | 0.477 | 0.232 | 0.217 | 0.252 | 0.208 | 0.257
